From the supplement of paper PMC6555819

Columns and labels:
Experiment in all cases: PBM binding z-score (relative to random genomic background probes); higher = stronger binding; sequences stand for … in GC…GCGATTGACAGCGTAGAATGAAGG
[1] = test system: FXR:RXRa (NR concentration 270 nM, RXRa partner concentration 90 nM)
Procedure, shortened: (§1)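 Binding z-scores take random background probes as their reference. They come from custom Agilent 4×180K protein-binding microarrays incubated 1 h with ligand-free nuclear receptor dimers, with antibodies against each partner (one per run) detecting binding. Scanned fluorescence was regression-normalized.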

[2] = test system: LXRa:RXRa (NR concentration 270 nM, RXRa partner concentration 90 nM)
Procedure, shortened: as §1

[3] = test system: LXRa homodimer (NR concentration 270 nM)
Procedure, shortened: as §1

[4] = test system: LXRb:RXRa (NR concentration 270 nM, RXRa partner concentration 90 nM)
Procedure, shortened: as §1

[5] = test system: LXRb homodimer (NR concentration 270 nM)
Procedure, shortened: as §1

[6] = test system: PPARa:RXRa (NR concentration 270 nM, RXRa partner concentration 90 nM)
Procedure, shortened: as §1

[7] = test system: PPARg:RXRa (NR concentration 180 nM, RXRa partner concentration 90 nM)
Procedure, shortened: as §1

[8] = test system: PPARg:RXRa 270nM:90nM, anti-RXR (NR concentration 270 nM, RXRa partner concentration 90 nM)
Procedure, shortened: as §1

[9] = test system: PPARg:RXRa 30nM:10nM, anti-RXR (NR concentration 30 nM, RXRa partner concentration 10 nM)
Procedure, shortened: as §1

[10] = test system: PPARg:RXRa 90nM:30nM, anti-RXR (NR concentration 90 nM, RXRa partner concentration 30 nM)
Procedure, shortened: as §1

[11] = test system: PPARg:RXRa DBDmut IVT, anti-RXR (DBD mutation: RXRa K156A/R161A, NR concentration 270 nM, RXRa partner concentration 90 nM)
Procedure, shortened: as §1

[12] = test system: PPARg:RXRa IVT, anti-PPARg (NR concentration 270 nM, RXRa partner concentration 90 nM)
Procedure, shortened: as §1

[13] = test system: PPARg DBDmut:RXRa IVT, anti-PPARg (DBD mutation: PPARg1 K132A/R137A, NR concentration 270 nM, RXRa partner concentration 90 nM)
Procedure, shortened: as §1

[14] = test system: PPARg DBDmut IVT, anti-PPARg (DBD mutation: PPARg1 K132A/R137A, NR concentration 270 nM)
Procedure, shortened: as §1

[15] = test system: PPARg homodimer (NR concentration 180 nM)
Procedure, shortened: as §1

[16] = test system: PXR:RXRa (NR concentration 270 nM, RXRa partner concentration 90 nM)
Procedure, shortened: as §1

[17] = test system: PXR homodimer (NR concentration 270 nM)
Procedure, shortened: as §1

[18] = test system: RARa:RXR (NR concentration 270 nM, RXRa partner concentration 90 nM)
Procedure, shortened: as §1

[19] = test system: RARa homodimer (NR concentration 270 nM)
Procedure, shortened: as §1

[20] = test system: RARb:RXRa (NR concentration 270 nM, RXRa partner concentration 90 nM)
Procedure, shortened: as §1

Row | Sequence | PBM binding z-score [1] | PBM binding z-score [2] | PBM binding z-score [3] | PBM binding z-score [4] | PBM binding z-score [5] | PBM binding z-score [6] | PBM binding z-score [7] | PBM binding z-score [8] | PBM binding z-score [9] | PBM binding z-score [10] | PBM binding z-score [11] | PBM binding z-score [12] | PBM binding z-score [13] | PBM binding z-score [14] | PBM binding z-score [15] | PBM binding z-score [16] | PBM binding z-score [17] | PBM binding z-score [18] | PBM binding z-score [19] | PBM binding z-score [20]
1 | AATACAGGGTCACCAGGCCAGAGTAGGTACGAAT | 7.09 | 5.86 | 0.943 | 4.55 | 0.722 | 6.07 | 8.01 | 6.75 | 3.76 | 5.35 | 3.62 | 5.06 | 1.5 | 0.986 | 2.07 | 4.02 | 0.26 | 5.4 | 0.737 | 4.53
2 | ATCGAAAGGTCGACGATGTGAGTATACACCGTTT | 3.67 | 3.02 | -0.0144 | 2.55 | 0.246 | 4.4 | 2.46 | 2.71 | 0.896 | 1.84 | 0.505 | 1.37 | 0.994 | 1.25 | 1.43 | 2.29 | 0.0146 | 3.17 | 0.516 | 3.94
3 | GTACCAAGGTGAATAGGTCGGTGATGAGTAGGCG | 0.606 | 0.247 | -0.139 | 0.125 | -0.619 | 1.64 | 1.24 | 1.29 | 0.291 | 0.711 | 1.48 | 2.82 | -0.0174 | 0.489 | 0.98 | 0.296 | 0.0352 | 1.02 | 0.441 | 1.86
4 | CCTAGTTTGTCAGGAGGTCACACACCGGATATGA | 3.37 | 3.76 | 3 | 3.64 | 1.48 | 4.17 | 2.45 | 3.15 | 1.26 | 2.39 | 1.14 | 2.9 | 1.37 | 1.6 | 4.45 | 4.63 | 1.7 | 5.02 | 2.79 | 3.46
5 | CTACCAAGGTGAACAAGGTCGGTGATTACTATTC | 0.778 | 0.251 | -0.361 | 0.578 | -0.54 | 1.69 | 0.819 | 0.753 | -0.269 | 0.288 | 1.91 | 2.78 | 0.327 | -0.584 | 0.38 | 0.812 | 0.00939 | 1.11 | 0.0895 | 1.97
6 | TAGGCTAGGTCAGATCGGGCCAGTATACGCTATA | 1.84 | 0.947 | -0.397 | 0.688 | -0.542 | 1.42 | 0.684 | 0.646 | -0.0664 | 0.434 | 0.883 | 1.39 | -0.0594 | -0.524 | 0.195 | 1.54 | -0.57 | 1.55 | -0.477 | 3.3
7 | CCTCGGAGGACAACGGGAGGTCAGAGCTGCCAGA | 1.17 | 2.32 | 1.9 | 1.52 | -0.594 | 2.1 | 0.336 | 0.563 | -0.741 | -0.147 | -0.505 | 0.451 | -1.39 | -1.24 | 2.26 | 2.45 | 0.352 | 2.8 | 0.367 | 2.92
8 | ACAGACAGGTGAGTGAAGGTAAGTCAGCTGGACG | 0.17 | 0.000763 | -0.483 | -0.528 | -0.65 | 0.236 | 0.568 | -0.129 | -0.0839 | -0.0489 | 0.544 | 0.594 | -0.101 | -0.745 | -0.0235 | -0.37 | -0.45 | 0.0462 | -0.141 | 0.623
9 | ATCCCTAGGTAACCAAGTTCAGTGAATGCCGAAC | 0.476 | 1.09 | 1.1 | 0.956 | 0.382 | 0.985 | 0.276 | 0.246 | -0.161 | -0.0393 | -0.197 | 0.606 | -0.0937 | 0.0123 | 0.495 | 2.03 | 1.88 | 0.847 | 0.816 | 1.25
10 | GCTAGTAGATCAAGGTTAAGAAAGACTAAGCTAA | 0.0668 | 0.637 | -0.651 | 0.372 | -0.999 | 1.46 | 1.22 | 2.22 | 0.524 | 1.57 | 1.22 | 0.943 | -0.176 | -0.411 | -0.263 | 0.229 | 0.0369 | 0.542 | 0.169 | 0.561
11 | CCGACTGGGGCAAAGGTTACAATACTCAGTACGA | 1.77 | 1.65 | 0.0321 | 2.42 | -0.618 | 5.62 | 12.1 | 9.57 | 11.1 | 11.3 | 4.99 | 6.06 | 0.209 | 0.0744 | 1.56 | 2.63 | -0.0818 | 4.23 | 0.27 | 2.55
12 | CGTCAAAGTTCAGGGTAACGTAACAGAAAGCAGC | 4.15 | 3.51 | 1.23 | 2.3 | 0.634 | 3.48 | 3.14 | 3.57 | 1.26 | 2.42 | 0.483 | 1.35 | 0.319 | 0.192 | 2.87 | 2.66 | 1.67 | 2.17 | 1.09 | 4.33
13 | CCTAACGGGTCACTCCAGGTTATAGCATCGGAGT | 3.94 | 7.24 | 1.46 | 4.81 | 0.101 | 3.5 | 2.32 | 2.54 | 0.338 | 1.43 | 1.88 | 2.52 | -0.282 | -0.298 | 1.23 | 4.32 | 0.412 | 2.86 | 0.233 | 3.15
14 | TCTCGGAGGACTCGAAGGTCAGAGCTTTCCAGAG | 0.838 | 0.984 | -0.429 | 0.814 | -1.14 | 1.46 | -0.316 | 1.24 | 2 | 1.38 | 1.45 | 0.0197 | -0.446 | -1.86 | 0.353 | 1.04 | -0.316 | 1.48 | -1.07 | 2.17
15 | TCTATTAGTTGATTAGGGCGACCGAAACAGCGGA | 0.395 | 0.617 | 0.293 | 0.356 | 0.556 | 0.801 | -0.0653 | 1.73 | 3.64 | 2.8 | 2.11 | 0.486 | 0.791 | 0.554 | 0.93 | 0.452 | 0.338 | 0.407 | 1.27 | 0.629
